These results are taken from PubChem BioAssay (NCI).

Compounds without any hit were thinned out: in the full panel of roughly 83,000, 20% have a hit.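 Cell lines were cultured in 96-well plates, exposed to a single compound concentration, and assessed for percent growth 48 hours later.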 Activity calls are given as the source filed them. The calls were made as follows: active = growth percent below 10; inactive = the rest.

The subject of one assay is HCT-15 colon. Nature of the assay: NCI-60 one-dose screen, 48 h (100 = growth as untreated, 0 = no growth, -100 = all killed). The settings on record: 10 µM unless noted.
Consider `COc1ccc2nc(C)cc(Sc3nc4ccccc4s3)c2c1`, for which the growth was 29.2% (inactive).
The same measure, in the same setting: next, `CCN(CC)CCCC(C)Nc1ccnc2ccc(Oc3ccccc3)cc12` (stereo unspecified): 49.6% (inactive).
On the same count and under the same terms, next, `FC(F)(F)c1nn[nH]n1`: 105% (inactive); `CC(C)c1nc2ccccc2n1CC(=O)N/N=C/c1cccc(O)c1`: 104% (inactive).
Still for that read-out and setting: next, `O=c1c2cc(Br)cc(Br)c2nc(-c2ccc(Cl)cc2)n1/N=C\c1ccccc1F`: 88.3% (inactive); `C=CCN(CC#N)CC=C`: 116% (inactive).
As to `COC(=O)[C@@H](Cc1c[nH]c2ccccc12)NC(=O)/C=C/c1ccccc1`, the growth is 13.7% (inactive).
As for `CCOC(=O)C(CCCCC(NC(C)=O)(C(=O)OCC)C(=O)OCC)(NC(C)=O)C(=O)OCC`, the growth is 106% (inactive).
Still for that read-out and setting: next, `COc1ccc(-c2cnnn2-c2nonc2-n2cccc2)cc1`: 21.4% (inactive).
For the compound `CSC1=N/C(=C\c2cccc(OCc3ccc(Cl)cc3)c2)C(=O)N1`, the growth is 81.4% (inactive).
On the same count and under the same terms, next, `COc1ccc([C@H]2c3[nH]c4ccccc4c3C[C@H]3C(=O)N(CCCCCCC(=O)NO)CC(=O)N23)cc1`: 81% (inactive); `c1csc(-c2cnc3nonc3n2)c1`: 89.7% (inactive).
On the same count and under the same terms, next, `CC1(C)CN(CCNc2nccc(-c3c(-c4cccc(O)c4)nc4sccn34)n2)S(=O)(=O)N1`: 95.7% (inactive).
Same read-out and setting: next, `COc1cc(C2CC(c3ccc(Cl)cc3)=NN2C(C)=O)ccc1Oc1ccnc2cc(Cl)ccc12` (stereo unspecified): 91.9% (inactive).
Regarding `CN(C)CCCn1c(=O)c2cc([N+](=O)[O-])ccc2c2cnc3[nH]ccc3c21`, the growth is 48% (inactive).
The same measure, in the same setting: next, `CN(C)N1C(=O)c2c(Cl)c(Cl)c(Cl)c(Cl)c2C1=O`: 109% (inactive); `CCCCCCCCCCCCNC(=O)N[C@H](C(=O)N[C@H]1/C=C/OCCNC(=O)/C=C/[C@H](C(C)C)NC1=O)C(C)C`: 117% (inactive).
On the same count and under the same terms, next, `COc1ccc2c(c1)sc1nc(-c3ccccc3)c(-c3cccc4ccccc34)n12`: 23% (inactive); `O=C(O)CSc1ccc(NCc2oc(CO)cc(=O)c2O)cc1`: 107% (inactive).
Still for that read-out and setting: next, `Oc1ccc(-c2nnc3c4[nH]ccc4ncn23)cc1`: 110% (inactive); `COc1cccc(N2CCN(c3ncnc4cc[nH]c34)CC2)c1`: 83% (inactive).
`NC(N)=NC1CCCCC1`: the growth is 103% (inactive).
Still for that read-out and setting: next, `COc1cc(CN(c2ccc(C)cc2)C2OC(=O)c3ccccc32)cc(OC)c1OC` (stereo unspecified): 6.19% (active); `CC(C)(C)OC[C@@H]1N=C(c2ccc(Br)cc2)Nc2nc3ccccn3c2C1=O`: 44.1% (inactive); `Cc1ccc(Nc2cc(Cl)c([N+](=O)[O-])cc2[N+](=O)[O-])cc1`: 16.8% (inactive).
Turning to `N/C(=C\C(=O)n1nc(-c2ccccc2)cc1N)c1ccccc1`, the growth was 33.5% (inactive).
As to `Nc1nc(N)c2cc(NCc3ccc(Cl)c(Cl)c3)ccc2n1`, the growth was -80% (active).
Take `Cn1c(-c2ccccc2)cc(=O)n1-c1ccccc1`: the growth is 104% (inactive).
Take `O=C(Nc1ccncc1)C(=O)c1cn(S(=O)(=O)c2cccc(Cl)c2F)c2ccccc12`: the growth was 50% (inactive).
Take `O=C(CSc1nnc(Cc2ccccc2Nc2c(Cl)cccc2Cl)n1-c1ccccc1)N1N=C(c2ccc3ccccc3c2)CC1c1ccc(Cl)cc1` (stereo unspecified): the growth is 98.9% (inactive).
Still for that read-out and setting: next, `CSc1ccc(/C=C2\C=C(CC(=O)NCc3ccc(C(=O)c4ccccc4)cc3)c3cc(F)ccc32)cc1`: 5.88% (active).
Regarding `C=C1C(=O)O[C@H]2[C@H]1CC/C(COC(=O)NCc1ccc(Cn3c(=O)sn(CCCl)c3=O)cc1)=C\CC[C@@]1(C)O[C@@H]21`, the growth is 27.6% (inactive).
In the case of `O=C(O/C(=C/c1ccccc1)C(F)(F)F)c1ccccc1`, the growth was 114% (inactive).
In the case of `COc1ccc(N=C2CSc3nnc(-c4cc(F)c(Cl)cc4Cl)n3N2)cc1`, the growth was 5.01% (active).
On to `CCCCCCCCN(CCCCCCCC)C(=O)CCl`, for which the growth is 96.1% (inactive).
The same measure, in the same setting: next, `CC(C)(CCc1ccccn1)C(=O)CCCc1ccccn1`: 108% (inactive); `Cn1cnc([N+](=O)[O-])c1S(=O)(=O)Oc1ccccc1`: 55% (inactive).
Same read-out and setting: next, `CCOC(=O)C1=C(C)NC(=S)NC1c1ccccc1` (stereo unspecified): 104% (inactive).

A further assay has as its system HT29 colon. Described as above. The conditions noted are these: 10 µM unless noted.
With `COc1ccc2nc(C)cc(Sc3nc4ccccc4s3)c2c1`, the growth was 26.2% (inactive).
The same measure, in the same setting: next, `CCN(CC)CCCC(C)Nc1ccnc2ccc(Oc3ccccc3)cc12` (stereo unspecified): 38.6% (inactive); `FC(F)(F)c1nn[nH]n1`: 100% (inactive); `CC(C)c1nc2ccccc2n1CC(=O)N/N=C/c1cccc(O)c1`: 104% (inactive).
On the same count and under the same terms, next, `O=c1c2cc(Br)cc(Br)c2nc(-c2ccc(Cl)cc2)n1/N=C\c1ccccc1F`: 77.3% (inactive).
`C=CCN(CC#N)CC=C`: the growth was 94.5% (inactive).
For the compound `COC(=O)[C@@H](Cc1c[nH]c2ccccc12)NC(=O)/C=C/c1ccccc1`, the growth was 85.5% (inactive).
The same measure, in the same setting: next, `CCOC(=O)C(CCCCC(NC(C)=O)(C(=O)OCC)C(=O)OCC)(NC(C)=O)C(=O)OCC`: 100% (inactive).
Same read-out and setting: next, `COc1ccc(-c2cnnn2-c2nonc2-n2cccc2)cc1`: 8.25% (active).
With `CSC1=N/C(=C\c2cccc(OCc3ccc(Cl)cc3)c2)C(=O)N1`, the growth was 76.7% (inactive).
`COc1ccc([C@H]2c3[nH]c4ccccc4c3C[C@H]3C(=O)N(CCCCCCC(=O)NO)CC(=O)N23)cc1`: the growth is 35% (inactive).
Still for that read-out and setting: next, `c1csc(-c2cnc3nonc3n2)c1`: 91.2% (inactive); `CC1(C)CN(CCNc2nccc(-c3c(-c4cccc(O)c4)nc4sccn34)n2)S(=O)(=O)N1`: 54.4% (inactive).
In the case of `COc1cc(C2CC(c3ccc(Cl)cc3)=NN2C(C)=O)ccc1Oc1ccnc2cc(Cl)ccc12` (stereo unspecified), the growth is 28.2% (inactive).
Still for that read-out and setting: next, `CN(C)CCCn1c(=O)c2cc([N+](=O)[O-])ccc2c2cnc3[nH]ccc3c21`: 16.2% (inactive); `CN(C)N1C(=O)c2c(Cl)c(Cl)c(Cl)c(Cl)c2C1=O`: 107% (inactive); `CCCCCCCCCCCCNC(=O)N[C@H](C(=O)N[C@H]1/C=C/OCCNC(=O)/C=C/[C@H](C(C)C)NC1=O)C(C)C`: 34.9% (inactive).
With `COc1ccc2c(c1)sc1nc(-c3ccccc3)c(-c3cccc4ccccc34)n12`, the growth was 1.35% (active).
On the same count and under the same terms, next, `O=C(O)CSc1ccc(NCc2oc(CO)cc(=O)c2O)cc1`: 99.5% (inactive); `Oc1ccc(-c2nnc3c4[nH]ccc4ncn23)cc1`: 98.3% (inactive).
Still for that read-out and setting: next, `COc1cccc(N2CCN(c3ncnc4cc[nH]c34)CC2)c1`: 73.2% (inactive).
For the compound `NC(N)=NC1CCCCC1`, the growth is 97.1% (inactive).
As for `COc1cc(CN(c2ccc(C)cc2)C2OC(=O)c3ccccc32)cc(OC)c1OC` (stereo unspecified), the growth was 18.9% (inactive).
Regarding `CC(C)(C)OC[C@@H]1N=C(c2ccc(Br)cc2)Nc2nc3ccccn3c2C1=O`, the growth was 21.8% (inactive).
On the same count and under the same terms, next, `Cc1ccc(Nc2cc(Cl)c([N+](=O)[O-])cc2[N+](=O)[O-])cc1`: 3.12% (active).
Still for that read-out and setting: next, `N/C(=C\C(=O)n1nc(-c2ccccc2)cc1N)c1ccccc1`: 23.8% (inactive); `Nc1nc(N)c2cc(NCc3ccc(Cl)c(Cl)c3)ccc2n1`: -76.3% (active); `Cn1c(-c2ccccc2)cc(=O)n1-c1ccccc1`: 106% (inactive).
For `O=C(Nc1ccncc1)C(=O)c1cn(S(=O)(=O)c2cccc(Cl)c2F)c2ccccc12`, the growth is 50% (inactive).
On the same count and under the same terms, next, `O=C(CSc1nnc(Cc2ccccc2Nc2c(Cl)cccc2Cl)n1-c1ccccc1)N1N=C(c2ccc3ccccc3c2)CC1c1ccc(Cl)cc1` (stereo unspecified): 86.2% (inactive); `CSc1ccc(/C=C2\C=C(CC(=O)NCc3ccc(C(=O)c4ccccc4)cc3)c3cc(F)ccc32)cc1`: -15.1% (active).
Still for that read-out and setting: next, `C=C1C(=O)O[C@H]2[C@H]1CC/C(COC(=O)NCc1ccc(Cn3c(=O)sn(CCCl)c3=O)cc1)=C\CC[C@@]1(C)O[C@@H]21`: 15.1% (inactive); `O=C(O/C(=C/c1ccccc1)C(F)(F)F)c1ccccc1`: 110% (inactive); `COc1ccc(N=C2CSc3nnc(-c4cc(F)c(Cl)cc4Cl)n3N2)cc1`: -66.9% (active).
Same read-out and setting: next, `CCCCCCCCN(CCCCCCCC)C(=O)CCl`: 114% (inactive); `CC(C)(CCc1ccccn1)C(=O)CCCc1ccccn1`: 97% (inactive).
Consider `Cn1cnc([N+](=O)[O-])c1S(=O)(=O)Oc1ccccc1`, for which the growth is 88.7% (inactive).
In the case of `CCOC(=O)C1=C(C)NC(=S)NC1c1ccccc1` (stereo unspecified), the growth is 110% (inactive).
